Bioassay records: PubChem BioAssay, National Center for Advancing Translational Sciences (NCATS)
A selection: hits, their analogues and other compounds. The true share with any hit is near 4.7%.
TGFb inhibitor = TGF-b pathway inhibition; HepG2 CAGA-GFP TGF-b/SMAD3 reporter, GFP fluorescence, 18 h; TGF-beta stimulated, 500 pg/mL final; Potency, µM (top dose mostly 46.1 µM), most hits filed as inhibitors; 410,000 tested, 1.2% active; AID 588855; further: nearly all actives have a fitted effect of over 65% in size
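First, reporter cells (HEPG2 CAGA-GFP) rested 2 h at 37 degrees C. Next, compounds were pinned in and TGF-beta added to 500 pg/mL final. After 18 h, GFP was imaged per cell and summed per well.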
ATXN2 expr inh = inhibitors of ATXN2 expression; HEK-293 ATXN2-luciferase reporter, luminescence, 24 h; Potency, µM (titrated, usually from 57 µM), hits mostly inhibitors; 360,000 tested, 0.72% active; AID 1745845; further: nearly all actives have a fitted effect of over 55% in size
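qHTS (up to 57 uM final) was run with 24 h compound exposure of reporter cells at 37 °C. Each well was multiplexed: SteadyGlo luminescence measured ATXN2-luciferase expression after a fluorogenic Gly-Phe-AFC viability readout (25 uM final).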
DRD3 antagonist = antagonists of human D3 dopamine receptor; P35462; D3R cells, DiscoveRx beta-arrestin luminescence, antagonist mode; stronger effect = lower value; max response, negative = inhibition, %; 360,000 tested, 2.5% active; in the data active means max response below about -50%; inconclusive means no clear call, values can overlap the other calls
Target sequence (P35462 whole entry, looked up): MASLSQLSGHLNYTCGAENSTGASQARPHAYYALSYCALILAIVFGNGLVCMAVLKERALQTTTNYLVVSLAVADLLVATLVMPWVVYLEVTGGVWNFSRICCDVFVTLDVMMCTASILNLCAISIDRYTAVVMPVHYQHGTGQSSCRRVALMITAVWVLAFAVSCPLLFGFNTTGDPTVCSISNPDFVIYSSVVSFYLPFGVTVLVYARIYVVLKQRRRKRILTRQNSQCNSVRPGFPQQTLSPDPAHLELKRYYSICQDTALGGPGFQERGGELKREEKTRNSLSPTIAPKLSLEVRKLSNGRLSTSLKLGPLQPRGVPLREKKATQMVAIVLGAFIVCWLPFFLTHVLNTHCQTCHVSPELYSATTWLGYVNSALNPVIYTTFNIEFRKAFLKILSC
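Cells plated overnight at 1500 cells/well, then exposed to library compounds with dopamine controls for 90 minutes at 37 degrees C. DiscoveRx reagent added for 30–60 minutes at room temperature; luminescence read, quantitative HTS format.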
ATXN viability = viability counter-screen for ATXN expression inhibitors. Potency, µM (series often up to 56.7 µM), most hits filed as cytotoxic. AID 651635. 400,000 tested, 0.49% active. S2 cells (HEK-293 line with an ATXN2-luciferase reporter) viability, CellTiter-Fluor protease fluorescence, 24 h; further: nearly all actives have a fitted effect of over 40% in size
DRD3 agonist = D3 dopamine receptor (human) agonism | AID 652048 | 410,000 tested, 0.58% active | max activation, % | D3R DiscoveRx beta-arrestin cells, luminescence, 90 min; in the data active means max activation above about 30%
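Agonist-mode cell screen: cells plated at 1500/well and incubated overnight at 37 °C, then exposed to library compounds for 90 min at 37 °C. Detection reagent was added for 30–60 min at room temperature, and luminescence was read.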
HepG2 viability = counter-screen for TGF-b inhibitors: cytotoxicity in HepG2 cells; HepG2 CAGA-GFP viability, ATP luminescence, 18 h; Potency, µM (titrated, usually from 46.1 µM), usual class: cytotoxic; 410,000 tested, 0.76% active; AID 588856
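HepG2 CAGA-GFP cells (1000/well, DMEM with 1% FBS) received compound, then TGF-beta at 500 pg/mL final, and were incubated 18 hours at 37 degrees C. Viability was read by CellTiter-Glo luminescence. Media-only wells were set as complete cell-killing and DMSO as no toxicity.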
Large screens that a line does not name were inactive. Unless noted, the call rests on the fitted dose curve; in most records, active means well fitted curve in the direction sought with a large enough effect; inconclusive means small, poorly fitted or top-dose-only effect, or another doubt; inactive means no such curve, though single readings can be large; an effect the other way counts as inactive or inconclusive.

CC(C)C[C@@H]1NC(=O)[C@H](C(C)C)NC(=O)c2cc([N+](=O)[O-])cc(I)c2OCC[C@@H](C(N)=O)NC1=O	DRD3 antagonist -53
O=C1CC(c2ccccc2)Cc2[nH]c(=O)c(C(=O)Nc3ccc(F)cc3)cc21 (stereo unspecified)	none (no result: DRD3 antagonist)
Cc1ccccc1CNC(=O)c1ccccc1N	TGFb inhibitor inconclusive, DRD3 agonist 30
COc1ccc(C(=O)NCCN2CCC(n3c(=O)[nH]c4ccccc43)CC2)cc1F	DRD3 antagonist -91 (no result: TGFb inhibitor, HepG2 viability)
CC1(C)C(=O)N(CCN2CCC(C(=O)c3ccc(F)cc3)CC2)c2ccccc21	DRD3 antagonist -84
O=C(C[n+]1ccccc1)N1CCCc2ccccc21	DRD3 antagonist -53.1 (no result: ATXN2 expr inh)
COc1ccc(S(=O)(=O)N2CCC3CC2c2c(-c4ccc(C(F)(F)F)cc4)cccc23)cc1 (stereo unspecified)	DRD3 agonist 52
Cc1cc(-c2ccnc(-n3ncc(C(=O)NCC(C)(C)N4CCOCC4)c3C)n2)c(C)s1	none (no result: TGFb inhibitor, ATXN2 expr inh, DRD3 antagonist, DRD3 agonist, HepG2 viability)
COc1cc(-c2nc(C(=O)NC3CCCCC3)cc3c2[nH]c2ccccc23)cc(OC)c1OC	ATXN viability inconclusive
Cc1ccc(-n2c(SCC(=O)NCc3ccco3)nc3c([nH]c4ccccc43)c2=O)cc1	DRD3 antagonist -50.5
COc1cc(COCC(O)CN2CCc3ccccc3C2)cc(OC)c1OC (stereo unspecified)	DRD3 antagonist -85
COC(=O)C1CCN(Cc2nnc(-c3ccccc3)o2)CC1	ATXN viability inconclusive, DRD3 agonist 81
O=C(Nc1ccc2c(c1)N(C1CCCC1)C(=O)c1ccccc1S2)c1ccccc1F	none (no result: DRD3 antagonist)
O=C(Nc1nnc(-c2ccc(Cl)cc2)o1)Nc1ccccc1Cl	none
Cc1cccnc1CCNCc1c(C(=O)N2C[C@@H](C)O[C@@H](C)C2)nc2ccc(Cl)cn12	DRD3 antagonist -63.5
CCOc1ccc(CNS(=O)(=O)c2ccc(-c3coc(C)n3)cc2)cc1OC	none (no result: DRD3 antagonist)
Cc1ccsc1C(=O)N/N=C/C=C/c1ccccc1[N+](=O)[O-]	DRD3 antagonist -85
COc1cc(-c2nc(C(=O)NC3CCN(Cc4ccccc4)CC3)cc3c2[nH]c2ccccc23)cc(OC)c1OC	DRD3 antagonist -117
C/C(=N\Nc1nc2ccccc2s1)c1ccc(Br)s1	TGFb inhibitor 13µM (no result: ATXN viability)
CCCC1=NN(C(=O)C(=O)Nc2ccc(Br)cc2)C(O)(C(F)(F)F)C1 (stereo unspecified)	TGFb inhibitor inconclusive, ATXN2 expr inh inconclusive, DRD3 antagonist -56.2, ATXN viability inconclusive
COc1ccc(C(=O)NCCn2cc(SCC(=O)Nc3ccc4c(c3)OCCO4)c3ccccc32)cc1OC	ATXN2 expr inh inconclusive, ATXN viability inconclusive (no result: DRD3 antagonist)
CCOC(=O)C1=C(CN2CCN(c3cc(C)ccc3C)CC2)NC(=O)NC1c1ccc(Cl)cc1 (stereo unspecified)	TGFb inhibitor inconclusive (no result: ATXN2 expr inh, DRD3 antagonist, ATXN viability)
Cc1cc(C)cc(NC(=O)Cn2c(=O)n(-c3cc(C)cc(C)c3)c(=O)c3oc4ccccc4c32)c1	none (no result: ATXN2 expr inh, DRD3 antagonist, ATXN viability)
CC1CN(CCCCSc2ccc(Cl)cc2)CC(C)O1 (stereo unspecified)	TGFb inhibitor inconclusive
COc1ccc(NC(=O)c2cc(-c3cc(F)ccc3OC)n[nH]2)c(C)c1	DRD3 antagonist -51
COc1ccc(OC)c(-c2nc(C(=O)NCCCN3CCOCC3)cc3c2[nH]c2ccccc23)c1	none
CCCCOc1ccccc1NC(=O)Cn1c(-c2cncs2)nc2ccccc21	none (no result: DRD3 antagonist)
COc1ccc(NC(=O)CN(C)CC(=O)Nc2ccccc2SC)cc1	none
COc1ccc(C2c3[nH]c4ccc(OC)cc4c3CCN2C(=O)Nc2ccccc2)cc1 (stereo unspecified)	TGFb inhibitor 8.91µM, ATXN viability inconclusive (no result: DRD3 antagonist)
Clc1cccc(CNc2nnnn2-c2ccccc2)c1	DRD3 antagonist -52
CCN1CCN(CCn2c(=S)[nH]c3ccccc3c2=O)CC1	DRD3 antagonist -62
CC(C)(C)c1ccc(OCC(O)CN2CCc3ccccc3C2)cc1 (stereo unspecified)	TGFb inhibitor inconclusive, DRD3 antagonist -119, ATXN viability inconclusive (no result: ATXN2 expr inh)
CCOC(=O)c1ccc(-c2ccc(/C=C(\C#N)c3nc4ccc(C)cc4[nH]3)o2)cc1	HepG2 viability 3.16µM (no result: TGFb inhibitor, ATXN2 expr inh, DRD3 antagonist, ATXN viability)
COc1ccc(CN2C3CCCC2CC(NC(=O)Nc2cccc(C)c2)C3)cc1 (stereo unspecified)	DRD3 antagonist -78
CN(Cc1cnccn1)Cc1ccccc1OCC(O)CN1CCc2ccccc2C1 (stereo unspecified)	DRD3 antagonist -83
CN(c1ccccc1)c1nc(C#N)nc(N2CCOCC2)n1	none (no result: ATXN2 expr inh, DRD3 antagonist, ATXN viability, DRD3 agonist)
CC1CN(CCOCCSc2ccccc2)CC(C)O1 (stereo unspecified)	DRD3 antagonist -67 (no result: ATXN2 expr inh)
COc1ccc(-c2cc(C(F)(F)F)nc(N3CCN(C)CC3)n2)cc1	ATXN2 expr inh inconclusive, DRD3 antagonist -66, ATXN viability inconclusive
CC(C)=CCOc1ccc([C@@H]2COc3c(ccc4c3C=CC(C)(C)O4)C2)c(O)c1	TGFb inhibitor 13µM, ATXN2 expr inh inconclusive, ATXN viability 25µM, HepG2 viability 14µM
COc1ccc(NC(=O)c2cccn2-c2nnc(N3CCCCC3)s2)cc1	none (no result: DRD3 antagonist)
Cc1nnc(N2CCCC(C(=O)NCc3ccccc3)C2)c2nn(-c3ccccc3)c(C)c12 (stereo unspecified)	ATXN viability inconclusive (no result: DRD3 antagonist)
C#CC(C)(C)NS(=O)(=O)c1cc(-c2nnc(Nc3ccc(C)cc3)c3ccccc23)ccc1C	TGFb inhibitor 13µM (no result: DRD3 antagonist)
COc1ccc(OCCn2c(C(C)Oc3ccccc3)nc3ccccc32)cc1 (stereo unspecified)	TGFb inhibitor 12.6µM (no result: DRD3 antagonist)
Cc1ccc(-n2cc(CNC(C)c3cnn(C)c3)c(-c3ccc(F)cc3)n2)cc1 (stereo unspecified)	none (no result: ATXN2 expr inh)
O=C(CN1CCC(N2CCCCC2)CC1)N1CCCc2ccccc21	DRD3 antagonist -76.1
COc1ccc(OC)c(/C=C/c2cc3ccccc3cn2)c1	TGFb inhibitor inconclusive (no result: ATXN2 expr inh, DRD3 antagonist, ATXN viability, DRD3 agonist)
